Laboratory results published in PubChem BioAssay (NCI).
The panel holds about 79,000 compounds, 15% with a hit somewhere; the sample as a whole holds those more often. Cut-off read from the data, not from the text of the source: active = growth inhibition above about 70%; inactive = the rest.

How the values were obtained:
[1] = NCI Yeast Anticancer Drug Screen. Data for the rad50 strain (AID 155);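 note: 0% = growth of vehicle-only cultures of the same strain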; conditions: S. cerevisiae rad50 strain growth inhibition; at 50.0 µM; active compounds read high
How it was run: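 DNA repair mutant yeast, compound exposure, growth read-out; inhibition is taken relative to vehicle.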

[2] = NCI Yeast Anticancer Drug Screen. Data for the mec2-1 strain (AID 157); conditions: S. cerevisiae mec2-1 strain, at 50.0 µM, active compounds read high
How it was run: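 Strain: mec2-1 (DNA repair/cell cycle alteration). Compound exposure, then growth measured; inhibition expressed relative to vehicle.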

[3] = NCI Yeast Anticancer Drug Screen. Data for the sgs1 mgt1 strain (AID 161);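 note: 0% = growth of cultures given vehicle only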; conditions: S. cerevisiae sgs1 mgt1 strain, at 50.0 µM, active compounds read high
How it was run: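 Genetically altered yeast, compound exposure, growth inhibition relative to vehicle.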

[4] = NCI Yeast Anticancer Drug Screen. Data for the cln2 rad14 strain (AID 165);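 note: 0% = growth equal to vehicle treated cultures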; conditions: S. cerevisiae cln2 rad14 strain, at 50.0 µM, active compounds read high
How it was run: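 Compounds are applied to the cln2 rad14 yeast strain, and growth is then compared with that of vehicle-treated cultures to give inhibition.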

[5] = NCI Yeast Anticancer Drug Screen. Data for the bub3 strain (AID 167); conditions: S. cerevisiae bub3 mutant strain, at 50.0 µM, active compounds read high
How it was run: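 In this screen, a yeast mutant lacking normal mitotic checkpoint function is challenged with compound. Relative growth versus vehicle gives the inhibition value.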

[6] = NCI Yeast Anticancer Drug Screen. Data for the mlh1 rad18 strain (AID 175); conditions: S. cerevisiae mlh1 rad18 strain growth inhibition; at 50.0 µM; active compounds read high
How it was run: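 Read-out is yeast growth inhibition, calculated against vehicle-only controls. The compound was applied to a strain engineered with DNA damage repair alterations.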

Measured: growth inhibition

O=[N+]([O-])c1ccc(NN=C2CCCCCC2)c([N+](=O)[O-])c1
inactive: [1] 5.95% | [2] 8.35% | [3] 8.3% | [4] -99% | [5] 7.45% | [6] -0.45%

CCCCCCOC(=O)CCBr
inactive: [1] 5% | [2] 2.35% | [3] -3.15% | [4] -4.55% | [5] 4.55% | [6] 1.4%

CN1C(=O)c2ccccc2N(C)C(=O)c2ccccc21
inactive: [1] 0.9% | [2] -15.1% | [3] 11.3% | [4] -2.45% | [5] 4.85% | [6] 12%

Cc1cccc(Cl)c1NC(=O)CN(C)C
inactive: [1] 21.4% | [2] -0.55% | [3] 17.7% | [4] 10.4% | [5] 19.6% | [6] 24.7%

CC(C)=CC1C(C(=O)SCc2cc3c(cc2Br)OCO3)C1(C)C (stereo unspecified)
inactive: [1] 0.95% | [2] -6.05% | [3] -10.2% | [4] 6.25% | [5] 5.6% | [6] 6.5%

NC1CCCCC1N.O=NN1CCCCCC1(P(=O)([O-])[O-])P(=O)([O-])[O-].[Na+].[Pt+2]
inactive: [1] -34.9% | [2] 20% | [3] -14.6% | [4] -19.3% | [5] -12.6% | [6] -10.4%

CC(=O)CC(C)=NCCCCN=C(C)CC(C)=O
inactive: [1] -12.6% | [2] -29.1% | [3] 5.55% | [4] 5.35% | [5] -25.2% | [6] -17.3%

CC(=O)Oc1c(C)c2c(O)c3c1C1=C(OCOC1=C(C)C3=O)/C(C)=C\C(C)(O)C(O)C(C)C(O)C1C(=O)OC(C(C)C1O)C(C)(O)/C=C/C=C(C)C(=O)N2 (stereo unspecified)
inactive: [1] 16.2% | [2] 3.65% | [3] -10.4% | [4] 8.95% | [5] 9.7% | [6] 5.5%

Cc1cccc(C)c1NC(=O)CCC(=O)CC(=O)C(C)C
inactive: [1] -2.6% | [2] -4.85% | [3] -6.2% | [4] 2.55% | [5] 7.25% | [6] -13.1%

COc1cc(OC)c2c(c1)OC(c1ccccc1)CC2=O (stereo unspecified)
inactive: [1] -3.3% | [2] 3.05% | [3] -18.2% | [4] 2.25% | [5] 13.8% | [6] 11.8%

C=C1CN(CCc2ccccc2)C(=S)S1
inactive: [1] 55.6% | [2] 19.1% | [3] 22.4% | [4] 3.65% | [5] 1.35% | [6] 11.4%

NC(=S)N/N=C1/C(=O)N(c2ccccc2)C(=O)C1C(=O)Nc1ccccc1 (stereo unspecified)
inactive: [1] 46.2% | [2] 16.8% | [3] 38% | [4] 0.9% | [5] -0.25% | [6] 39.1%

Cc1nc2nc(NCCCN(C)C)nc(NCCCN(C)C)c2nc1C
inactive: [1] 18.8% | [2] 1.25% | [3] 22.1% | [4] 23.6% | [5] 21.4% | [6] 15.3%

COC(=O)c1ccc(C(=O)OC)c(N)c1
inactive: [1] 0.95% | [2] 5.4% | [3] -1.85% | [4] -33% | [5] 3.95% | [6] 0.5%

O=C(C1C2C=CC(C2)C1C(=O)N1CCCCC1)N1CCCCC1 (stereo unspecified)
inactive: [1] 2.5% | [2] 25.4% | [3] 13.2% | [4] -1.8% | [5] 12.3% | [6] 11.5%

Cc1ccc2c(c1)C1(c3ccccc3)Oc3ccc(C)cc3C(c3ccccc3)(O2)O1
inactive: [1] 12.2% | [2] 5.75% | [3] 10.7% | [4] 25.3% | [5] -4.9% | [6] -7.2%

COC(=O)/C=C(C)/C=C/C1OC(C)OCC1O (stereo unspecified)
inactive: [1] 7.55% | [2] 2.3% | [3] -3.65% | [4] -8.55% | [5] -5.45% | [6] 5.5%

CC(=O)Nc1nnc(SCc2ccccc2)s1
inactive: [1] 9% | [2] 6.35% | [3] -4.4% | [4] -10% | [5] 3.4% | [6] -20.6%

COc1ccc(-c2ccccc2)cc1NC(C)=O
inactive: [1] 9.8% | [2] 15.2% | [3] 6.75% | [4] 20.9% | [5] 14% | [6] 16.5%

Cc1cc(C)c(Cc2c(C)cc(C)cc2C)c(C)c1
inactive: [1] 14.8% | [2] -25.6% | [3] 7.25% | [4] -2.85% | [5] 23.9% | [6] 13.9%

CCc1cccc(Nc2ccccc2C(=O)O)c1
inactive: [1] 42% | [2] 25.2% | [3] 29.8% | [4] -26.6% | [5] -2.05% | [6] -2.2%

Cc1ccccc1NC(=O)Oc1ccc2c(C)cc(=O)oc2c1
inactive: [1] -3% | [2] 12.2% | [3] 14.4% | [4] -17.2% | [5] 14.3% | [6] 24.9%

CC1=Nc2nc(=N)nc3cccc(n23)N1
inactive: [1] -3.55% | [2] -6.55% | [3] -7% | [4] -6% | [5] -7.7% | [6] 5.95%

CC(C)CN(CC(C)C)/N=C/c1cc([N+](=O)[O-])ccc1O
inactive: [1] -11.7% | [2] 9% | [3] -4.9% | [4] -3.65% | [5] -12.9% | [6] -14.8%

O=C(OC1C#CCSCC#C/C=C\1)c1cnc2ccccc2n1 (stereo unspecified)
inactive: [1] -34% | [2] -13.4% | [3] -24.3% | [4] -11.2% | [5] -2.55% | [6] -23%

O=C(C[n+]1cc(Br)cc(Br)c1)c1ccc(Cl)cc1
inactive: [1] -9.6% | [2] -15.8% | [3] -13% | [4] -13.8% | [5] -30.1% | [6] -7.9%

CCO[Si](C)(CCC#N)OCC
inactive: [1] 6.05% | [2] -64% | [3] -12.7% | [4] 30.9% | [5] -31.6% | [6] 4.75%

CNC(=O)SCC(NC(=O)CCC(N)C(=O)O)C(=O)NCC(=O)O (stereo unspecified)
inactive: [1] -7.45% | [2] 9.55% | [3] 27.4% | [4] 28.4% | [5] 18.4% | [6] 36.3%

CC(=O)ON=C(C1CC1)C1CC1
inactive: [1] -6% | [2] 3.5% | [3] -6.4% | [4] 4.3% | [5] -13% | [6] -3.3%

N#Cc1cnsc1
inactive: [1] -4.15% | [2] 2.65% | [3] 4.75% | [4] 3.55% | [5] 12.4% | [6] -26.8%

CN1C(=O)C=C(C=Nc2ccc(-c3ccccc3)cc2)C2CCCCC21 (stereo unspecified)
inactive: [1] 0.85% | [2] -8.75% | [3] -8.05% | [4] 6.55% | [5] 11.5% | [6] 6.75%

O=C(CCC(=O)Nc1ccc(Cl)cc1)CC(=O)c1ccc2ccccc2c1
inactive: [1] -51% | [2] -28.9% | [3] -13.3% | [4] 8.4% | [5] -31.1% | [6] -29.9%

CCCCCCCC(=O)N1C2CN3C4=C(C(=O)C(N)=C(C)C4=O)C(COC(N)=O)C3(OC)C21 (stereo unspecified)
inactive: [1] 18.6% | [2] 13.1% | [3] 30.4% | [4] 20.8% | [5] 19.1% | [6] 47.1%

COc1ccc(NCc2cnc3nc(N)nc(N)c3c2C)cc1
inactive: [1] 7% | [2] 6.6% | [3] 16.6% | [4] 16.5% | [5] 1.85% | [6] -49%

CCN(CC)C(=O)CCC(=O)O
inactive: [1] 0.4% | [2] -13.3% | [3] -14.7% | [4] 3.3% | [5] 0.55% | [6] 24.7%

CCCc1c(Cl)nc(Cl)nc1Cl
inactive: [1] -8.75% | [2] 26.8% | [3] 11.8% | [4] -54.8% | [5] 5.2% | [6] -22.4%

Cc1cccc(-c2nnc(-c3cccc4ccccc34)o2)c1
inactive: [1] 8.8% | [2] -28.8% | [3] 43.8% | [4] 14.3% | [5] 26.5% | [6] 13.4%

CC(C)NC(=O)OCc1c(COC(=O)NC(C)C)c2cccn2c2c1cnn2-c1ccccc1
inactive: [1] -0.9% | [2] 0.6% | [3] -11.2% | [4] -3.7% | [5] 0.15% | [6] 18.3%

C=C1c2nc3ccccc3n2C=C(c2ccc(C)cc2)N1c1ccc(OC)cc1
inactive: [1] -10.2% | [2] -6.45% | [3] -7% | [4] 15.5% | [5] -19% | [6] -17.9%

O=C(Nc1ccc2ccccc2c1)C1CC1
inactive: [1] 0.2% | [2] -13.3% | [3] -9.15% | [4] -68.8% | [5] -33.1% | [6] -6.65%

OC1(Cl)c2cccc3cccc(c23)C1(O)Cl (stereo unspecified)
inactive: [1] -0.8% | [2] 5.8% | [3] 2.6% | [4] -9.45% | [5] 0.25% | [6] -14.1%
